PDI inh = inhibitors of human PDI, primary screen, biochemical, turbidity, single point, plate reader; PDI insulin aggregation turbidity, A650, 90 min; inhibition, % at 10 µM; 350,000 tested, 0.052% active; AID 588391, 2011;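 active means mean inhibition across replicates of 30% or more, whatever share of single replicates reach that level; inconclusive means mean inhibition below 30% while every single replicate reaches 30%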
ERp5 inh = inhibitors of ERp5-driven insulin aggregation, primary screen, biochemical, turbidity, absorbance 650 nm, single point; Protein disulfide-isomerase A6 (Homo sapiens), Q15084; 90 min; inhibition, % at 9.99 µM; 350,000 tested, 0.05% active; AID 651711, 2012;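 active means mean replicate inhibition above about 25%, with every replicate also reaching it, limit read from the data, passing the limit was not always enough; inconclusive means only one of those two criteria met; inactive means neither criterion met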
Target sequence (Q15084 whole entry, looked up): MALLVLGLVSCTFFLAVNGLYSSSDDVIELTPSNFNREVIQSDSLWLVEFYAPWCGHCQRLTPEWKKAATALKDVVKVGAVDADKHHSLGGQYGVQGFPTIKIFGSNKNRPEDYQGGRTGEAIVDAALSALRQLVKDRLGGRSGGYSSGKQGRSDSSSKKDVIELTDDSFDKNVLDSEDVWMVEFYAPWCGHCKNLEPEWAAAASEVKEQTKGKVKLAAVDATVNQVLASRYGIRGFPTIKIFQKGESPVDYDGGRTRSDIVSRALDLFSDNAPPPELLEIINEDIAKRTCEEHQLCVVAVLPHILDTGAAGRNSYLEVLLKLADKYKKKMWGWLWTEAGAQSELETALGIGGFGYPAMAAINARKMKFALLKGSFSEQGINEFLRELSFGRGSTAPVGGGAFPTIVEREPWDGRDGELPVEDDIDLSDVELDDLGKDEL
DENV2 CPE rescue = inhibitors of DENV2 cytopathic effect, primary screen, cell-based, plate reader, single concentration; DENV2-infected cells, cytopathic effect rescue; CPE inhibition, % at 9.99 µM; 350,000 tested, 1.7% active; AID 651640, 2012; in the data active means CPE inhibition above about 20%, passing the limit was not always enough; inconclusive means no clear call, values can overlap the other calls; tested in BHK-21 cells;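 further: 0% = median of neutral control wells and 100% = median of positive control wells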
Rtt109 Vps75 = inhibitors of C. albicans Rtt109/Vps75 HAT, primary screen, biochemical, ThioGlo CoA-SH fluorescence, plate reader. AID 540336, 2011. 330,000 tested, 0.16% active. inhibition, % at 34.9 µM. purified Rtt109/Vps75, 4 h;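 active means inhibition of at least 50% in every replicate; inconclusive means best replicate reaches 50% inhibition but some replicates fall short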
SIRT5 block = SIRT5 desuccinylase inhibitors, primary screen, biochemical, fluorescence imaging, single point, set 5; inhibition, % at 15 µM; Purified SirT5, succinyl-peptide AMC, trypsin-coupled fluorescence; 330,000 tested, 1.1% active; in the data active means inhibition above about 15%; inconclusive means no clear call, values can overlap the other calls
Active calls of the source: *; ? = inconclusive; nt = not tested or not shown; ! = not confirmed by another sample. Most compounds without a hit are left out; they make up all but 2.3% or so of the library.

SMILES | PDI inh | ERp5 inh | DENV2 CPE rescue | Rtt109 Vps75 | SIRT5 block
C[C@@H]1CN([C@@H](C)CO)C(=O)c2cc(NS(=O)(=O)c3ccc(F)cc3)ccc2O[C@@H]1CN(C)C(=O)Nc1ccccc1 | nt | 11.8 | 36.2* | nt | -0.2
COc1ccc(C)cc1NC(=O)C1CCN(S(=O)(=O)c2cccc3cccnc23)CC1 | -2.9 | 0.1 | 27.7* | 21.9 | nt
COc1ccc(S(=O)(=O)N(C)C[C@@H]2OCc3cnnn3CCCC(=O)N([C@@H](C)CO)C[C@H]2C)cc1 | -14.0 | -0.2 | 27.9*! | nt | 1.2
COCC(=O)N1C[C@H]2CON(C)[C@H]2C[C@H]1c1cccc(-c2ccccc2)c1 | 8.2 | -9.4 | 34.1* | nt | 2.1
C[C@@H]1CN([C@H](C)CO)C(=O)c2cccc(NC(=O)c3ccc(-c4nccs4)cc3)c2O[C@H]1CN(C)C(=O)Nc1ccc(F)cc1 | nt | -19.3 | -6.6 | nt | 4.1
COc1cccc(S(=O)(=O)N(C)C[C@H]2Oc3cc(C4=CCCC4)ccc3S(=O)(=O)N([C@@H](C)CO)C[C@@H]2C)c1 | nt | 4.5 | 19.3 | nt | 21.2*
OCC[C@H]1C[C@@H](O)[C@H](O)[C@@]2(CCCO2)O1 | 0.6 | 8.0 | 59.0* | -3.4 | -1.5
CN1C(=O)c2cc(NC(=O)C3CCCC3)ccc2OC[C@H]2O[C@@H](CC(=O)NCC3CC3)CC[C@H]21 | nt | 0.2 | -2.3 | nt | -0.1
CN(C)CCNC(=O)c1ccc2c(=O)n(Cc3ccc(Cl)cc3)c(=S)[nH]c2c1 | -1.4 | -5.4 | 3.7 | -9.7 | -2.9
Cc1cccc(C)c1OCC(O)CN1CCN(c2ccccn2)CC1 (stereo not given) | 4.8 | 0.4 | nt | 5.3 | -1.8
CO[C@H]1CN(C)C(=O)c2ccc(NC(=O)c3ccccc3)cc2OC[C@@H](C)N(CC2CC2)C[C@H]1C | nt | -21.4 | 9.0 | nt | 0.7
c1ccc(CCC2Cc3ccccc3N2)cc1 (stereo not given) | -41.6 | -3.8 | -5.0 | -7.3 | 15.1*
CN1C[C@@H]2[C@H](c3ccccc31)[C@@H](CO)N2Cc1ccccc1Cl | nt | 9.3 | -8.0 | nt | 3.6
C[C@@H]1CCCCO[C@@H](CN(C)C(=O)Nc2ccc3c(c2)OCO3)[C@H](C)CN([C@@H](C)CO)C(=O)c2cc(NC(=O)NC3CCCCC3)ccc2O1 | nt | nt | -8.8 | nt | nt
COc1ccc(S(=O)(=O)Nc2ccc3c(c2)C(=O)N([C@@H](C)CO)C[C@@H](C)[C@@H](CN(C)S(=O)(=O)c2ccc(C)cc2)OCCCC[C@@H](C)O3)cc1 | nt | -0.5 | 1.0 | nt | 5.7
CN(C)CCCNC(=O)[C@H]1[C@H](CO)[C@H]2Cn3c(ccc(-c4cccc(F)c4)c3=O)[C@@H]1N2 | nt | -1.3 | 0.0 | nt | -38.4
O=C1[C@@H](c2ccccc2)CC[C@@H]2C=CC[C@H]3CCN1[C@@H]32 | nt | 30.8* | -2.6 | nt | -5.5
Cc1c(C)n(C)c2ccc(C(=O)NCCN3CCOCC3)cc12 | 7.8 | 0.4 | 8.0 | 5.0 | 33.7*
O=C(C[C@@H]1CC[C@@H]2[C@H](COC[C@@H](O)CN2CC2CC2)O1)NCC1CC1 | nt | 0.9 | 2.4 | nt | 2.2
CC(=O)N1[C@H](CO)[C@H](c2ccccc2)C12CN(C(=O)CN1CCOCC1)C2 | nt | 3.0 | 83.1* | nt | 2.0
Cc1noc(C)c1NC(=O)N(C)C[C@H]1Oc2ccc(NS(=O)(=O)c3c(C)noc3C)cc2C(=O)N([C@H](C)CO)C[C@@H]1C | 10.0 | 1.0 | 30.5*! | 6.6 | 2.7
COc1ccc2ccccc2c1-c1c(OC)ccc2ccccc12 | nt | -2.4 | 25.8* | nt | -1.5
O=C(NC[C@H]1[C@@H](c2ccccc2)[C@@H](CO)N1Cc1ccccn1)C1CCC1 | nt | nt | -4.6 | nt | nt
O=C(NCC1CC1)[C@H]1[C@H](CO)[C@H]2Cn3c(ccc(-c4cccnc4)c3=O)[C@@H]1N2C(=O)C1CCCCC1 | nt | -3.7 | -4.7 | nt | -43.0
CCNC(=O)CN1C(=O)NC2(CCCCCC2)C1=O | 5.6 | nt | nt | 12.5 | nt
SMILES | PDI inh | ERp5 inh | DENV2 CPE rescue | Rtt109 Vps75 | SIRT5 block
C/C=C/c1ccc2c(c1)O[C@@H](CN(C)C(=O)Nc1cc(F)ccc1F)[C@H](C)CN([C@H](C)CO)S2(=O)=O | nt | 3.2 | 16.0 | nt | 3.6
CSC(=NC(C)c1ccccc1)NS(=O)(=O)c1cccs1 (stereo not given) | 2.2 | 1.9 | -1.6 | 2.2 | -2.4
COCCNS(=O)(=O)c1ccc2c(c1)Cc1cc(S(=O)(=O)NCCOC)ccc1-2 | 1.9 | -1.1 | -8.7 | -4.5 | 2.8
O=C(OCc1ccccc1)N1CCCC2CC1c1ccccc12 (stereo not given) | -3.0 | -9.0 | 43.8* | nt | -2.2
O=C(O)c1ccc(N2C(=O)/C(=C/C=C/c3ccccc3)SC2=S)cc1 | -1.8 | 1.2 | 0.4 | nt | 5.2
CCS(=O)(=O)Nc1ccc2c(c1)C(=O)N(C)C[C@H](OC)[C@H](C)CN(C(=O)COC)[C@@H](C)CO2 | nt | 0.2 | -7.2 | nt | -3.0
COc1cc(/C=C/C(=O)/C=C(O)/C=C/c2ccc(O)c(OC)c2)ccc1O | 45.8* | 10.0 | nt | 4.5 | -1.7
C[C@H](CO)N1C[C@H](C)[C@H](CN(C)CC2CCCCC2)OCCCC[C@H](C)Oc2ccc(NC(=O)Nc3ccc(F)cc3)cc2C1=O | nt | 1.6 | 24.5* | nt | -10.1
O=C(NCCOc1ccccc1)C1CCC(=O)N(CCc2ccccn2)C1 (stereo not given) | -7.3 | 2.3 | 1.5 | -7.7 | 0.0
CN(C)S(=O)(=O)c1cccc(NC(=S)N/N=C/c2cc(Br)ccc2O)c1 | -5.1 | -4.0 | 7.1 | 7.4 | 29.1*
CCOC(=O)C1(CCCc2ccccc2)CCN(C2CCN(C(C)=O)CC2)CC1 | 20.9 | -2.9 | 0.7 | 2.9 | 17.6*
Cc1noc(C)c1S(=O)(=O)Nc1ccc2c(c1)C(=O)N([C@@H](C)CO)C[C@H](C)[C@@H](CN(C)Cc1ccc(Cl)c(Cl)c1)OCCCC[C@H](C)O2 | nt | -2.0 | 22.5* | nt | 5.2
C=CCNC(=O)[C@H]1[C@@H]2C(=O)O[C@@H](c3ccccc3)[C@@H](c3ccccc3)N2[C@@H](c2ccc(OCCO)cc2)[C@]12C(=O)Nc1ccccc12 | nt | 1.3 | -2.6 | nt | 3.1
CN(C)c1ccc(CCc2ccc(N)cc2)cc1 | -5.7 | -0.8 | 26.3* | -1.0 | -4.2
Cc1ccc(S(=O)(=O)N(C)C[C@@H]2Oc3c(NC(=O)Nc4ccc5c(c4)OCO5)cccc3C(=O)N([C@H](C)CO)C[C@@H]2C)cc1 | nt | 6.4 | 12.4 | nt | 15.1*
O=c1cc(O)c2sc3nc(-c4ccccc4)cc(C(F)(F)F)c3c2[nH]1 | -3.4 | nt | nt | -7.3 | nt
Cc1ccc(SC(=O)c2c(C)noc2-c2cc(C)on2)cc1 | 1.7 | 2.3 | 41.4* | 1.7 | -3.1

Screening data (PubChem BioAssay)
